Experimental data reported in PubChem BioAssay (NCI).
Compounds without any hit were thinned out: in the full panel of roughly 83,000, 20% have a hit.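 48-hour exposure, single concentration, 96-well plates; percent growth endpoint where 0 means no net growth. Active: below 10.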 Values without a mark were called inactive. Activity calls are given as the source filed them.

Legend:
Assay in all cases: NCI-60 one-dose screen, 48 h (100 = growth as untreated, 0 = no growth, -100 = all killed)
Conditions in all cases: 10 µM unless noted
[1] = test system: DU-145 prostate
[2] = test system: K-562 leukemia
[3] = test system: MALME-3M melanoma
[4] = test system: MDA-MB-231 breast
[5] = test system: RXF 393 renal
[6] = test system: SF-268 CNS
[7] = test system: SF-295 CNS
[8] = test system: SF-539 CNS
[9] = test system: UACC-257 melanoma
[10] = test system: M14 melanoma
[11] = test system: HCT-15 colon
[12] = test system: HT29 colon
[13] = test system: SNB-75 CNS
[14] = test system: U251 CNS
[15] = test system: PC-3 prostate
[16] = test system: SK-MEL-5 melanoma
[17] = test system: UACC-62 melanoma
[18] = test system: LOX IMVI melanoma
[19] = test system: SK-MEL-28 melanoma
[20] = test system: SNB-19 CNS

Row | Compound | growth [1] | growth [2] | growth [3] | growth [4] | growth [5] | growth [6] | growth [7] | growth [8] | growth [9] | growth [10] | growth [11] | growth [12] | growth [13] | growth [14] | growth [15] | growth [16] | growth [17] | growth [18] | growth [19] | growth [20] [%]
1 | C=CC[N+]1(CC)CCN=C1CCCCCCCCCCCCCCCCC (stereo not drawn) | -100% (active) | -66.9% (active) | -46.4% (active) | -89.7% (active) | -90.3% (active) | -83.4% (active) | -31.4% (active) | -98.2% (active) | -91.3% (active) | -99.8% (active) | -88.6% (active) | -100% (active) | -92.1% (active) | -100% (active) | -68.6% (active) | -100% (active) | -86.1% (active) | -96.3% (active) | -76.1% (active) | –
2 | CCOC(=O)Cc1cnn(C)c1NC(=O)c1ccc(Cl)cc1NC(C)=O | 110% | 103% | 105% | 112% | 115% | 98.7% | 101% | 101% | 105% | 101% | 110% | 110% | 76% | 111% | 94.6% | 95.3% | 99.7% | 107% | 130% | –
3 | c1ccc2c(Nc3cccc4ccccc34)cccc2c1 | 86.4% | 11.2% | 50% | 46% | 83.8% | 72.7% | 69.1% | 56.9% | 80.3% | 30.3% | 35.1% | 15.8% | 20.8% | 32.1% | 65.2% | 71% | 23.7% | 52.6% | 61.5% | –
4 | CN1CCN(Cc2ccc(NC(=O)c3[nH]ncc3Nc3ccnc4ccsc34)cc2)CC1 | 14.7% | 26.5% | 60.6% | 12.6% | -44.9% (active) | 20.3% | 56.6% | 2.32% (active) | 85.7% | 48.9% | 66.4% | 30.1% | 20.5% | 29.2% | 34% | 38.4% | 64.1% | 0.622% (active) | 54.9% | –
5 | CSc1[nH]c2ncnc(N)c2c1C#N | 101% | 84.6% | 107% | 98.8% | 151% | 113% | 105% | 96.3% | 124% | 95.1% | 99% | 97.9% | 82.5% | 107% | 110% | 99.9% | 85.9% | 109% | 120% | –
6 | N#Cc1c(N)nc(N)nc1Nc1ccc(Br)cc1 | 98.7% | 99% | 107% | 87.3% | 94.3% | 92.5% | 91% | 89.6% | 92% | 163% | 103% | 93.9% | 96.8% | 96.9% | 79.1% | 89.6% | 86.4% | 92.4% | 110% | –
7 | COc1cc(-c2nc3ccccc3s2)ccc1NC(=O)COc1ccc(Cl)cc1 | 82.1% | 74.9% | 48.3% | 45.9% | 66.3% | 29.4% | 29% | 26.7% | 85.3% | 60% | 85.8% | 34.9% | 21.3% | 41.9% | 49.8% | 73.7% | 36.1% | 64.7% | 58.6% | –
8 | Cc1ccc2c(c1)O/C(=C\c1cccc(OCC(=O)c3ccccc3)c1)C2=O | 103% | 93.4% | 94.7% | 79% | 80% | 103% | 89.4% | 105% | 93.6% | 98.9% | 69.8% | 118% | 93.4% | 96.5% | 358% | 87.3% | 66.1% | 101% | 110% | –
9 | O=c1c2c3c(sc2n2c(CCl)nnc2n1Cc1ccccc1)CCCC3 | -11.9% (active) | -65.2% (active) | -71.4% (active) | -60.2% (active) | -39.1% (active) | -59.2% (active) | 126% | -85.5% (active) | -53.6% (active) | -49.9% (active) | -89.4% (active) | -100% (active) | -61.3% (active) | -99.2% (active) | -100% (active) | -96.1% (active) | -72.8% (active) | -100% (active) | -100% (active) | –
10 | Cn1c2ccccc2c2c3c(c4c5ccccc5n(CCCCCC#N)c4c21)C(=O)N(O)C3=O | 16.3% | 16.2% | 28.6% | 27.9% | -21.8% (active) | 12.2% | 9.59% (active) | -33% (active) | 15.6% | 1.43% (active) | 13.9% | 4.37% (active) | 17.2% | 12.8% | 24.3% | -80.3% (active) | -18.5% (active) | -66.7% (active) | 6.74% (active) | –
11 | CCOC(=S)SCc1ccc(Cl)cc1 | 106% | 110% | 107% | 85.4% | 87.6% | 106% | 89.4% | 114% | 100% | 99.1% | 94.8% | 103% | 76.5% | 90.5% | 81.7% | 106% | 95.5% | 99.3% | 114% | –
12 | COc1ccc(C(=O)COc2ccc(/C=C3\Oc4ccc(Cl)cc4C3=O)cc2)cc1 | 107% | 16.7% | 115% | 86.8% | 101% | 108% | 92.7% | 86.3% | 89.9% | 104% | 103% | 109% | 88.8% | 96.7% | – | 78.8% | 83.6% | 92% | 79.9% | –
13 | COc1cc2c(c(OC)c1OC)-c1ccc(N=NC(N)=S)c(=O)cc1[C@@H](NC(C)=O)CC2 | -40.1% (active) | 9.08% (active) | 61.2% | 9.7% (active) | -13.5% (active) | 9.15% (active) | 6.76% (active) | 1.01% (active) | 49.5% | -39.1% (active) | 76.4% | -2.5% (active) | – | 9.3% (active) | 57.3% | -33.2% (active) | 17.2% | 13.5% | – | 27.9
14 | CS(=O)(=O)c1ccc(-c2cnc3ccc(-c4cccc(S(C)(=O)=O)c4)nn23)cc1 | 27.9% | 46.9% | 35.3% | 49.4% | 9.52% (active) | 36.3% | 53.7% | 24% | 58.1% | 42.8% | 28.2% | 33.7% | 12.4% | 46.3% | – | 38.3% | 28.8% | 12.3% | 52.5% | –
15 | Cc1cc(N/N=C/c2nc(-c3ccc(Cl)cc3)oc2C)c2cc(Br)ccc2n1 | 31.9% | 0% (active) | 7.27% (active) | 70.4% | 98.6% | 68.5% | 105% | 87.3% | 101% | 40.6% | -20.3% (active) | -45.8% (active) | – | -33.3% (active) | 80.2% | 91.9% | 58.2% | -43.4% (active) | – | 41.6
16 | OC(c1cc(-c2ccccc2)nc2ccc(Cl)cc12)C1CCCCN1 (stereo not drawn) | 60.1% | -18.4% (active) | -41.3% (active) | -30.5% (active) | 56.3% | 60.7% | 96.2% | 67.5% | 70.9% | -66.3% (active) | -12.3% (active) | -3.87% (active) | 61.9% | 21.5% | 49.4% | -5.63% (active) | -31.2% (active) | -83.2% (active) | -76.9% (active) | –
17 | C=C1CC2(OC1=O)C(=O)N(CCCCCCCCCCCCN1C(=O)C3(CC(=C)C(=O)O3)c3ccccc31)c1ccccc12 (stereo not drawn) | 98.7% | 6.7% (active) | 75.5% | 55.8% | 52.8% | 93% | 97.6% | 87.3% | 94.9% | 79.4% | 65% | 86.7% | – | 74.3% | 64.7% | 86.4% | 78.9% | 4.86% (active) | – | 89.5
